# Laboratory results from ChEMBL document CHEMBL1961873, “Compounds: GSK PKIS; Assays: Nanosyn kinase panel” (2012).
# Assays:
# [1] = target: T1, Muscle, skeletal receptor tyrosine-protein kinase (Homo sapiens) (UniProt O15146); settings: at 1 µM;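 also: reported value is the mean percent inhibition of MuSK kinase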
# T1 sequence (whole entry): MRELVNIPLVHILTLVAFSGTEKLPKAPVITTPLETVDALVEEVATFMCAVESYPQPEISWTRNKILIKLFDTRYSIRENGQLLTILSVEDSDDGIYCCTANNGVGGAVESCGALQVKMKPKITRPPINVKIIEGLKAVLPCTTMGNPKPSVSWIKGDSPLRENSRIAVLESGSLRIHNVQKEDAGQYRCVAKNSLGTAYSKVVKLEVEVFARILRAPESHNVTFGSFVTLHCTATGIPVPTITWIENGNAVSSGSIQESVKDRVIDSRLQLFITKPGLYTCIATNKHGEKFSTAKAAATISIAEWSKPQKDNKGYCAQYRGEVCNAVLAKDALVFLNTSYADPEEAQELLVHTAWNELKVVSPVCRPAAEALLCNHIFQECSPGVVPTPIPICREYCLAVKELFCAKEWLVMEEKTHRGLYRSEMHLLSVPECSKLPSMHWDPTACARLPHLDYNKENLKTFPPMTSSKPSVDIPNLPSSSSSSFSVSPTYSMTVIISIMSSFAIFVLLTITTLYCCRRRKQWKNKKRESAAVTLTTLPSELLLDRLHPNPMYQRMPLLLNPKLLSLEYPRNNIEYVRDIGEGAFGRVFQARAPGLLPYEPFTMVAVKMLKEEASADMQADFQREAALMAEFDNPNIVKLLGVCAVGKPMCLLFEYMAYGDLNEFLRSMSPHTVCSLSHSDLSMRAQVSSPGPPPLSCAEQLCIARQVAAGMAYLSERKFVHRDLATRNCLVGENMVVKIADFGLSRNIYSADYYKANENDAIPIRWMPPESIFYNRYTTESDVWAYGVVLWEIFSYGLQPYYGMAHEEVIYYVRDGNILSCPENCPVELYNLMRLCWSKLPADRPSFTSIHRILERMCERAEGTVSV
# [2] = target: Platelet-derived growth factor receptor alpha (Homo sapiens) (UniProt P16234); settings: at 0.1 µM
# [3] = target: Platelet-derived growth factor receptor alpha (Homo sapiens) (UniProt P16234); settings: at 1 µM
# [4] = tested on: Platelet-derived growth factor receptor alpha (Homo sapiens), P16234 [D842V]; settings: at 0.1 µM
# [5] = tested on: Platelet-derived growth factor receptor alpha (Homo sapiens), P16234 [D842V]; settings: at 1 µM
# [6] = tested on: Platelet-derived growth factor receptor alpha (Homo sapiens), P16234 [T674I]; settings: at 0.1 µM
# [7] = tested on: Platelet-derived growth factor receptor alpha (Homo sapiens), P16234 [T674I]; settings: at 1 µM
# [8] = tested on: Platelet-derived growth factor receptor alpha (Homo sapiens), P16234 [V561D]; settings: at 0.1 µM
# [9] = tested on: Platelet-derived growth factor receptor alpha (Homo sapiens), P16234 [V561D]; settings: at 1 µM
# [10] = target: Platelet-derived growth factor receptor beta (Homo sapiens) (UniProt P09619); settings: at 0.1 µM
# [11] = target: Platelet-derived growth factor receptor beta (Homo sapiens) (UniProt P09619); settings: at 1 µM
# [12] = target: Tyrosine-protein kinase FRK (Homo sapiens) (UniProt P42685); settings: at 0.1 µM
# [13] = target: Tyrosine-protein kinase FRK (Homo sapiens) (UniProt P42685); settings: at 1 µM
# [14] = target: Protein-tyrosine kinase 2-beta (Homo sapiens) (UniProt Q14289); settings: at 0.1 µM
# [15] = target: Protein-tyrosine kinase 2-beta (Homo sapiens) (UniProt Q14289); settings: at 1 µM
# [16] = target: Proto-oncogene tyrosine-protein kinase receptor Ret (Homo sapiens) (UniProt P07949); settings: at 0.1 µM
# [17] = target: Proto-oncogene tyrosine-protein kinase receptor Ret (Homo sapiens) (UniProt P07949); settings: at 1 µM
# [18] = tested on: Proto-oncogene tyrosine-protein kinase receptor Ret (Homo sapiens), P07949 [V804L]; settings: at 0.1 µM
# [19] = tested on: Proto-oncogene tyrosine-protein kinase receptor Ret (Homo sapiens), P07949 [V804L]; settings: at 1 µM
# [20] = tested on: Proto-oncogene tyrosine-protein kinase receptor Ret (Homo sapiens), P07949 [Y791F]; settings: at 0.1 µM
# Sequence of Platelet-derived growth factor receptor alpha (Homo sapiens), P16234 [D842V] (P16234 whole entry D842V): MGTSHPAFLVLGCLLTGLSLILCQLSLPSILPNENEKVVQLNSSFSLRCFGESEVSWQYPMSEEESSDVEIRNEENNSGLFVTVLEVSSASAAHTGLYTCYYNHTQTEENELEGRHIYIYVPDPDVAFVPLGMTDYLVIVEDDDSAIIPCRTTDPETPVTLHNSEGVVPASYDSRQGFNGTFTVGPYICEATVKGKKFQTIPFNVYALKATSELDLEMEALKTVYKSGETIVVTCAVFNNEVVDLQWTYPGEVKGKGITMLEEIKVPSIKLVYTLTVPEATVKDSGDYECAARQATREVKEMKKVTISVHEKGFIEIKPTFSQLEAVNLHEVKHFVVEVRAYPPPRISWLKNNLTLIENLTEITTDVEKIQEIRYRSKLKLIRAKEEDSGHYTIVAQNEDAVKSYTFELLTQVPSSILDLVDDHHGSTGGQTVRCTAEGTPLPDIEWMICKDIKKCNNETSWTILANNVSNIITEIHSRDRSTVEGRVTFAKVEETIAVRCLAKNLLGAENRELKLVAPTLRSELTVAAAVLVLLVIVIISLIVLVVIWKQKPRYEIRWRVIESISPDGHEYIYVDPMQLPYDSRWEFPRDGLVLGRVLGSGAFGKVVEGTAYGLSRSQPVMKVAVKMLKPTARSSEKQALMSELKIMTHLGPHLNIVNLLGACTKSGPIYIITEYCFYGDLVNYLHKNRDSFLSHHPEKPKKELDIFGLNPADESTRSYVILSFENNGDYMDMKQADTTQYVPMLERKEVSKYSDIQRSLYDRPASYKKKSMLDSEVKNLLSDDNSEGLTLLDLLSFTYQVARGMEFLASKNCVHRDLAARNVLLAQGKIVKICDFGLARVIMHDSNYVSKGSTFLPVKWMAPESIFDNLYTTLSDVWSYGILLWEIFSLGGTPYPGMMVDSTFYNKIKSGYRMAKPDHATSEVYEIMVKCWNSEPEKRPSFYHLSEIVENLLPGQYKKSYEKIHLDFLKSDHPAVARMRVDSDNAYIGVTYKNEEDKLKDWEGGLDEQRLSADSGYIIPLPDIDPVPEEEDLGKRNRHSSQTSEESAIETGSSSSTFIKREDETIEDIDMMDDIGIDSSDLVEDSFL
# Sequence of Protein-tyrosine kinase 2-beta (Homo sapiens) (Q14289 whole entry, looked up): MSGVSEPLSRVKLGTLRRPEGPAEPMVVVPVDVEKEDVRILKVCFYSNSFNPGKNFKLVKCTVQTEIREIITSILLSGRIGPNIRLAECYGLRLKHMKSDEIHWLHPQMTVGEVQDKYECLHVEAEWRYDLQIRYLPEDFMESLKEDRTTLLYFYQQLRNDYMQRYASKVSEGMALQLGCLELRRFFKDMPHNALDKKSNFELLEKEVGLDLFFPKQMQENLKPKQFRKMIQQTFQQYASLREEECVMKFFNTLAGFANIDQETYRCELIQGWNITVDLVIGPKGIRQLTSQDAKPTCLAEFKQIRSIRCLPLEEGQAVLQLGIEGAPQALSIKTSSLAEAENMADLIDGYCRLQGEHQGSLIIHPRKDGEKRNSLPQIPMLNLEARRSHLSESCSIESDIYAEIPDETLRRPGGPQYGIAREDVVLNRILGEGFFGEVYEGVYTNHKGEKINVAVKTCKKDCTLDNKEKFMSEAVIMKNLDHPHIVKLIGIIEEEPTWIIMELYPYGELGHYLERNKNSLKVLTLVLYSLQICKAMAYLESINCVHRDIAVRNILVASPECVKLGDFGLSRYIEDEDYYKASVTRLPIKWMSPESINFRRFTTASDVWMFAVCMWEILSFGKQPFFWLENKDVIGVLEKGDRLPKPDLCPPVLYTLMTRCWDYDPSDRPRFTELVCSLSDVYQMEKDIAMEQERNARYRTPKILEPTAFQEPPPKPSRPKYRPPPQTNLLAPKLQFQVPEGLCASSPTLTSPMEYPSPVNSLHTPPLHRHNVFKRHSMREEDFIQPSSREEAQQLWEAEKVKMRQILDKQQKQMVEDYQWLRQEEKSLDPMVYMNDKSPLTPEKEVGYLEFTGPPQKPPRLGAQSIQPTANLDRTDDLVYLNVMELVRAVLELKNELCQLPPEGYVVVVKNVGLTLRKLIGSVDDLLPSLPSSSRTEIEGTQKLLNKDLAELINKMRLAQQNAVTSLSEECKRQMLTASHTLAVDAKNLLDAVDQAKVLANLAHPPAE
# Sequence of Proto-oncogene tyrosine-protein kinase receptor Ret (Homo sapiens), P07949 [V804L] (P07949 whole entry V804L): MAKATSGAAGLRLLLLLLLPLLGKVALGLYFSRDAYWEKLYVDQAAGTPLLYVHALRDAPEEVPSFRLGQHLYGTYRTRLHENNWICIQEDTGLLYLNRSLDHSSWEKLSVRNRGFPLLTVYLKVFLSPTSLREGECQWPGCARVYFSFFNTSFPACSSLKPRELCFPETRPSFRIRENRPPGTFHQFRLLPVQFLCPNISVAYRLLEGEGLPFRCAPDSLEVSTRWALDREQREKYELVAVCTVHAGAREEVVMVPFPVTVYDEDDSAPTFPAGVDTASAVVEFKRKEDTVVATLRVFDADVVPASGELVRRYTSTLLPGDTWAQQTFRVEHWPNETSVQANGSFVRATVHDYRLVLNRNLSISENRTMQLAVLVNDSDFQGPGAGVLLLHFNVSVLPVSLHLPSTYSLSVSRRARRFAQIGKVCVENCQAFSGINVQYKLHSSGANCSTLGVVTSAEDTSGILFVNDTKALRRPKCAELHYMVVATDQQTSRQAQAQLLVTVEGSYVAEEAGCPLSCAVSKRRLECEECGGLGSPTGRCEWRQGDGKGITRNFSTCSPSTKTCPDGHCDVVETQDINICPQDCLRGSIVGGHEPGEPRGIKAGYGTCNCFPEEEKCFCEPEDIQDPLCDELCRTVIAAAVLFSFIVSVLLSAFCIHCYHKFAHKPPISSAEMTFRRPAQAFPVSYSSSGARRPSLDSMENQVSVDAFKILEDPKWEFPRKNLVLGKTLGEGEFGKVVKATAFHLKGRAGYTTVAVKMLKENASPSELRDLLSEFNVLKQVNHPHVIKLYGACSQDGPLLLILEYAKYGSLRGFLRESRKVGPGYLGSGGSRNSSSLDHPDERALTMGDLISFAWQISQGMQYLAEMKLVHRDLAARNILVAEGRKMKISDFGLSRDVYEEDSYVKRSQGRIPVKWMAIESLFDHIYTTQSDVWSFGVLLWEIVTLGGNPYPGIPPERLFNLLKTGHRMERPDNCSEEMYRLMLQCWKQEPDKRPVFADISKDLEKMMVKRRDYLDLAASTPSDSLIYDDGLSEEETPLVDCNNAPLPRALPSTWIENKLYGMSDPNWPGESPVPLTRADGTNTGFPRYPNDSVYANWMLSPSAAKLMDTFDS
# Sequence of Platelet-derived growth factor receptor beta (Homo sapiens) (P09619 whole entry): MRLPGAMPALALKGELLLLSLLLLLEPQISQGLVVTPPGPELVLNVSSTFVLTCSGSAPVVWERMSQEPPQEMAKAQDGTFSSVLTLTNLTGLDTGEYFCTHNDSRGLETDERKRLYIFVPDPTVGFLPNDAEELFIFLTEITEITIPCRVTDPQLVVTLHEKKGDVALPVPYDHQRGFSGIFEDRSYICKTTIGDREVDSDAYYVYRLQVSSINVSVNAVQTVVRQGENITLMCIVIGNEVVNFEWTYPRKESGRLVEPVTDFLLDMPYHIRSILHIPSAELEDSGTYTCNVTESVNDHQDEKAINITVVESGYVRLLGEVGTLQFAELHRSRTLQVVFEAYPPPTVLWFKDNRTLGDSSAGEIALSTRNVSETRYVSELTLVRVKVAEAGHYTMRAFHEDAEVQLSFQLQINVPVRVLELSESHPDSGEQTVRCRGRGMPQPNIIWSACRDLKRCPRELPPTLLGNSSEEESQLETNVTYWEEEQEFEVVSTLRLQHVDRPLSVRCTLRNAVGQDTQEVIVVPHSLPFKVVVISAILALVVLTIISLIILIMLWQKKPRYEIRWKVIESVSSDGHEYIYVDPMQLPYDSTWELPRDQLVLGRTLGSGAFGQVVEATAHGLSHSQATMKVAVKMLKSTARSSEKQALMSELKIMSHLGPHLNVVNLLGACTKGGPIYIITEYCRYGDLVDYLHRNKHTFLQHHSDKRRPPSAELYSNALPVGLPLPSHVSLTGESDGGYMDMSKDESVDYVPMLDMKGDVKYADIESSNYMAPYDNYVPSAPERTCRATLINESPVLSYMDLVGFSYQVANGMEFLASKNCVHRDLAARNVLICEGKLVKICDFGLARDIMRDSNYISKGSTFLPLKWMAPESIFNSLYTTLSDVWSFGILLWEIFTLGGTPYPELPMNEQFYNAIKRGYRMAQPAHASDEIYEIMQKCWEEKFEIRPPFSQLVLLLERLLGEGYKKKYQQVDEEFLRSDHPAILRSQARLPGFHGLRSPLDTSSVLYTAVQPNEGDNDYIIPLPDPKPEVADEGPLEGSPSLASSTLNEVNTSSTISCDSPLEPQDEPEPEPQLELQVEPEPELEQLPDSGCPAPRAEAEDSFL
# Sequence of Tyrosine-protein kinase FRK (Homo sapiens) (P42685 whole entry): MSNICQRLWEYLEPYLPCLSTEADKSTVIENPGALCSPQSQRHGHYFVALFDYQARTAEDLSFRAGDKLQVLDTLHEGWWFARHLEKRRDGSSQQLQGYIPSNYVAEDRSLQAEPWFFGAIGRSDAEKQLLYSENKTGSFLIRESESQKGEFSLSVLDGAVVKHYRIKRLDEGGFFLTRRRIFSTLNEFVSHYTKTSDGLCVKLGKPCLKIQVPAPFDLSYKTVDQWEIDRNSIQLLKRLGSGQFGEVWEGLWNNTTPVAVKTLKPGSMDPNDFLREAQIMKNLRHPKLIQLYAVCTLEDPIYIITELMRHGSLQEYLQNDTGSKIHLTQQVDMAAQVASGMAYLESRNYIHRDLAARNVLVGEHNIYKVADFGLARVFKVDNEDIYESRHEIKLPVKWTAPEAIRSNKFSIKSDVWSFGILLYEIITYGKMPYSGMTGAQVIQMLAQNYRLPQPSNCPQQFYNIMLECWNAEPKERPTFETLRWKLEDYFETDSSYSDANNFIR
SMILES,inhibition [1],inhibition [2],inhibition [3],inhibition [4],inhibition [5],inhibition [6],inhibition [7],inhibition [8],inhibition [9],inhibition [10],inhibition [11],inhibition [12],inhibition [13],inhibition [14],inhibition [15],inhibition [16],inhibition [17],inhibition [18],inhibition [19],inhibition [20]
CNC(=O)c1cccc(C#Cc2cncnc2Nc2ccc(OCc3cccc(F)c3)c(Cl)c2)c1,-1.15%,5.17%,17.4%,-0.74%,2.9%,1.03%,2.59%,0.66%,4.6%,4.41%,14.1%,-0.32%,-0.09%,-0.72%,5.17%,1.18%,11.6%,2.44%,12.6%,0.02%
COc1ccc2c(-c3ccnc(Nc4cccc(OC(F)(F)F)c4)n3)cnn2n1,11.5%,9.71%,30.5%,-0.9%,13.4%,7.01%,9.76%,5.14%,19.4%,4.02%,32.6%,1.94%,1.99%,14.4%,59.9%,3.2%,8.79%,3.12%,12.5%,1.41%
NS(=O)(=O)c1ccc(Nc2ncc(-c3ccccc3)o2)cc1,12.4%,7.81%,34.8%,1.5%,10.2%,14.4%,65.1%,25.7%,50.5%,12%,46.6%,1.2%,1.36%,10.6%,19.8%,3.66%,7.66%,3.57%,10%,0.77%
CCn1c(-c2nonc2N)nc2cnc(Oc3cccc(NC(=O)c4ccc(N(C)C)cc4)c3)cc21,2.13%,4.44%,6.4%,1.28%,1.65%,2.82%,4.91%,1.85%,6.18%,3.88%,6.43%,1.12%,0.64%,1.13%,3.58%,3.06%,4.26%,3.42%,6.51%,3.78%
CCNC(=O)O[C@H]1CN[C@H](C#Cc2cc3ncnc(Nc4ccc(OCc5cccc(F)c5)c(Cl)c4)c3s2)C1,3.77%,5.36%,8.44%,1.55%,1.32%,4.01%,3.06%,1.45%,1.92%,2.77%,5.63%,1.7%,1.79%,9.03%,7.74%,2%,3.91%,2.16%,0.84%,1.93%
CCN(CC)S(=O)(=O)c1ccc(OC)c(Nc2ncc(-c3ccccc3)o2)c1,6.08%,12.7%,50.7%,5.3%,23.2%,8.47%,8.95%,10.1%,39.2%,19.2%,63.8%,1.39%,9.88%,-0.93%,16.5%,9.2%,36.2%,3.84%,21.3%,5.14%
Nc1ncc(-c2cccc(S(N)(=O)=O)c2)c2scc(-c3ccc(F)c(Cl)c3)c12,1.44%,18.9%,72.1%,7.66%,42.4%,4.52%,10.5%,36.8%,78.1%,14.8%,53.4%,2.22%,14.2%,2.23%,20.8%,11.8%,49%,5.58%,7.48%,12.4%
Cc1cccc2c1NC(=O)/C2=N\Nc1ccc(S(N)(=O)=O)cc1,5.17%,7.81%,17.4%,0.21%,8.1%,3.33%,7.27%,13.4%,41.3%,2.52%,10.2%,1.71%,0.62%,3.22%,9.89%,1.83%,5.76%,3.14%,7.11%,2.74%
N#Cc1c(NC(=O)CN2CCOCC2)sc2c1CCCC2,5.38%,6.84%,10.4%,3.81%,4.78%,6.89%,9.82%,4.95%,3.92%,2.42%,8.2%,2.9%,1.5%,9.37%,14.3%,4.27%,7.18%,1.54%,8.77%,5.41%
COC(=O)Nc1nc2ccc(Oc3ccc(NC(=O)Nc4cccc(Cl)c4)cc3)cc2[nH]1,33.2%,62.2%,76.9%,2.44%,8.07%,76.6%,85.5%,74.6%,92.6%,12.2%,28.7%,0.45%,0.48%,0.45%,5.25%,52.1%,74.4%,23.8%,54.8%,45.5%
O=C(O[C@H]1CN[C@H](C#Cc2cc3ncnc(Nc4ccc(Cc5ccccc5)cc4)c3s2)C1)N1CCOCC1,-2.65%,-1.51%,7.66%,-1%,2.55%,1.75%,3.96%,-0.15%,1.53%,2.34%,0.85%,1.3%,1.99%,0.11%,-6.94%,3.39%,5.06%,1.75%,2.21%,1.94%
COc1cc(Nc2nccc(Nc3ccc4c(C)n[nH]c4c3)n2)cc(OC)c1OC,72.5%,76%,91.6%,50%,90.2%,11.4%,59%,71.4%,96.5%,74.4%,87.5%,1.94%,11.5%,25.2%,84.3%,51.1%,84%,25.3%,68.7%,57.5%
COc1ccc(-c2cc(-c3c[nH]nc3-c3ccccn3)ccn2)cc1,4.1%,13.7%,42.1%,14.9%,58.7%,7.15%,9.53%,11.1%,40.6%,7.26%,31.9%,3.08%,2.92%,7.68%,13.9%,5.33%,5.9%,4.29%,5.73%,6.24%
